This is a sample that favours compounds with a hit; in the whole collection about 2.3% have one here.
CHO-K1 Ca ag: counter-screen for M1 agonists: effect in parental CHO-K1 cells; 360,000 tested, 0.48% active; activation, % at 3 µM; Fluo-8 calcium fluorescence; scaled to maximal ATP response, vehicle zero; in the data active means activation above about 15%;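 further: untransfected CHO-K1 host cells lacking M1 receptor as counterscreen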
M1 antag: human M1 muscarinic receptor antagonists, primary screen, CHO-K1 cells, Fluo-8 calcium fluorescence, 1536-well. inhibition, % at 3 µM. Muscarinic acetylcholine receptor M1 (Homo sapiens), P11229. CHO-K1 hM1, ACh EC80 antagonist. 360,000 tested, 1.3% active;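 active means percent inhibition above its own plate's cutoff, namely the mean of that plate's compound wells plus 3 SD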;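 further: peak over basal fluorescence ratio during 140 s after agonist addition; 0% = ACh EC80 plus DMSO and 100% = DMSO alone without agonist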
Target sequence (P11229 whole entry, looked up): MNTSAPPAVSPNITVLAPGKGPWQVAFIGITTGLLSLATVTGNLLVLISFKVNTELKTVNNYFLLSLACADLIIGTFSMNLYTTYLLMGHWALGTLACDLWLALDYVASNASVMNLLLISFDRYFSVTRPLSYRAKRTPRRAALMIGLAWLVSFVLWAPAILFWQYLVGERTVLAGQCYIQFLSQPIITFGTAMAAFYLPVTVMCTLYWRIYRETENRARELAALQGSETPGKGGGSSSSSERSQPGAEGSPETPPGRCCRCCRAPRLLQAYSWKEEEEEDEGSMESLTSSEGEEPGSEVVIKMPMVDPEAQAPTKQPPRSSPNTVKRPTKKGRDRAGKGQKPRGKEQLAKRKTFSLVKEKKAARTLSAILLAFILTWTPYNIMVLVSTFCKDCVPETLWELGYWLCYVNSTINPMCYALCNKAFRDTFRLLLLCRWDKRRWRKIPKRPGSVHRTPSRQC
CHRM1 PAM: human M1 muscarinic receptor positive allosteric modulators, primary screen, CHO-K1 cells, Fluo-8 calcium fluorescence, 1536-well; Muscarinic acetylcholine receptor M1 (Homo sapiens), P11229; CHO-K1 hM1, ACh EC20; 0% = ACh EC20, 100% = maximal ACh; activation, % at 3 µM; 360,000 tested, 0.088% active; AID 588819, 2011; in the data active means activation above about 19%, passing the limit was not always enough
CHRM1 agonist: human M1 muscarinic receptor agonists, primary screen, Fluo-8 calcium fluorescence, CHO-K1 cells, HTS. 360,000 tested, 0.33% active. Muscarinic acetylcholine receptor M1 (Homo sapiens), P11229. CHO-K1 hM1, agonist mode; 0% DMSO, 100% acetylcholine EC100. activation, % at 3 µM;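 active means activation above the run's mean compound activation plus 3 SD, cut at about 16% in these data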;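 further: peak over basal fluorescence ratio within a 140 s kinetic read after compound addition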
M1 PAM parental: nonselective calcium activators in parental CHO-K1 cells, primary screen, counter-screen for M1 PAM project, cell-based, Fluo-8 calcium fluorescence, full deck, 1536-well | ATP EC20; 0% at ATP EC20, 100% at ATP max | 360,000 tested, 0.02% active | activation, % at 3 µM;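 active means activation above the run cutoff, the mean activation of all test compounds plus 3 SD, cut at about 40% in these data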;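 further: peak over basal fluorescence ratio in a 140 s read after ATP addition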
CHO-K1 Ca antag: counter-screen for M1 antagonists: effect in parental CHO-K1 cells | ATP-induced calcium, Fluo-8 fluorescence | inhibition, % at 3 µM | 360,000 tested, 0.6% active;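 active means inhibition above a per-plate cutoff, the plate's mean sample inhibition plus 3 SD, cut at about 24% in these data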;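 further: 0% = DMSO plus EC80 ATP and 100% = DMSO alone without ATP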
The depositor's hits bear a star; . = no result shown.

SMILES | CHO-K1 Ca ag | M1 antag | CHRM1 PAM | CHRM1 agonist | M1 PAM parental | CHO-K1 Ca antag
Cc1cc(C)nc(Sc2ncnc(N)c2[N+](=O)[O-])n1 | 0 | 2 | 4 | 0 | -11 | 2
O=C([C@H]1O[C@@H](n2ccc(=O)[nH]c2=O)[C@H](O)[C@@H]1O)N1CCN(Cc2ccccn2)CC1 | 0 | . | . | . | -9 | -7
O=C(OCN1C(=O)c2ccccc2C1=O)c1cccc(OC(F)F)c1 | 0 | -16 | 17 | -3 | 10 | -6
Cc1csc(N/N=C\c2cccnc2)n1 | 17* | -5 | 7 | -6 | 14 | 8
CC(Oc1ccc(F)cc1)C(=O)Nc1ccc(S(=O)(=O)NC2=NCCCCC2)cc1 (stereo not drawn) | 5 | -4 | 3 | 24* | -11 | 2
COc1cc(NC(=O)COC(=O)CO/N=C(\C)c2ccc3c(c2)OCO3)cc(OC)c1 | 1 | -10 | 8 | 0 | 5 | 8
Cc1cc(N2C(=O)C(O)=C(C(=O)c3ccco3)C2c2ccccc2F)no1 (stereo not drawn) | -1 | -1 | 18 | 4 | -26 | 7
Cn1c(=O)c2cc(NC(=O)CCc3ccccc3)ccc2n1Cc1cccc(C(F)(F)F)c1 | 5 | -6 | 1 | 1 | 10 | -4
CCOC(=O)N1CCN(C(=S)Nc2cccc(C)c2)CC1 | 0 | -2 | -1 | 19* | 12 | -2
OC1c2cc(Br)ccc2N=C2CCCCCN21 (stereo not drawn) | 0 | 78* | -33 | -5 | -11 | 14
COc1ccc2c(c1)OC[C@H]1[C@H]2N2C(=O)c3cc(C)ccc3NC(=O)[C@@]2(C)[C@H]1c1ccccc1 | 1 | 17 | -7 | -4 | 26 | -27
O=C(Nc1ccccc1F)c1csc([C@@H]2C[C@H](O)[C@@H](CO)O2)n1 | 2 | -18 | 15 | 1 | 28 | -10
Cn1c(=O)c2c(nc(NCc3ccco3)n2C)n(C)c1=O | 0 | -9 | 3 | -6 | -3 | 6
O=C1NC(=O)C(c2ccccc2)(c2ccccn2)N1 (stereo not drawn) | 2 | -4 | 8 | -5 | 15 | -7
CCOC(=O)c1sc(NC(=O)c2cccs2)cc1C | 4 | -16 | 8 | -4 | 7 | 12
COc1cccc(-c2c(C(=O)N/N=C(\C)c3cccs3)nnn2-c2nonc2N)c1 | 5 | -2 | 16 | 34* | 7 | -7
COc1ccc([C@H]2C[C@H](n3cc(-c4ccc(F)cc4)nn3)[C@@H](O)CN2C(=O)C2CCCCC2)cc1 | 1 | 2 | -3 | -3 | 9 | 0
COc1ccc(NS(=O)(=O)c2ccc(C(=O)N3CCC(C)CC3)cc2)cc1 | 31* | 18 | -17 | 36* | -11 | -5
O=C(Nc1ccnn1C1CCN(Cc2cc(Cl)ccc2O)CC1)c1cccnc1 | 2 | 40* | -16 | -5 | -5 | -10
O=C(Nc1nc(-c2ccccc2)cs1)c1ccccc1NS(=O)(=O)c1ccc(F)cc1 | 14 | 42* | -23 | 0 | -12 | 32*
CCOC(=O)C1CCCN(C(=O)Cn2sc3nc(C)cc(C)c3c2=O)C1 (stereo not drawn) | 4 | -11 | 5 | 22* | 29 | -10
O=C(O)c1cccc(N2C(=O)c3cccc4c(Cl)ccc(c34)C2=O)c1 | 0 | 0 | 0 | -7 | -11 | 6
CCC(=O)Nc1ccc(NC(=S)NC(=O)/C=C/c2ccco2)cc1 | 1 | -18 | 14 | -2 | 17 | -1
CCCNC(=O)C1(C)CCN(C(=O)c2ccc(F)c(Cl)c2)C1 (stereo not drawn) | 0 | 2 | 2 | -4 | -8 | -3
O=C(C[n+]1cc(-c2ccc(Cl)c(Cl)c2)n2c1CCC2)N1c2ccccc2Sc2ccccc21 | 0 | 100* | -27 | -8 | 26 | -4
COc1ccc(S(=O)(=O)/N=C2/NC(=O)/C(=C\c3cc(OC)c(OC)cc3[N+](=O)[O-])S2)cc1 | 1 | -19 | 13 | 0 | 18 | -7

Source: PubChem BioAssay
